# Measurements from paper PMC5998130.
# Target: Smad nuclear-interacting protein 1 (UniProt Q8TAD8)
# Assay: mass-spectrometry hit list; affinity purification or IP with mass spectrometry
substance,measurement,value
"DNA-directed RNA polymerase II subunit RPB1, P24928",listed as a hit,yes
